Source: PubChem BioAssay (NCI)
About 79,000 compounds went through this panel and 15% of them were active in at least one assay; those are over-represented in the sample as a whole. A number with no mark means an inactive call. Active and inactive are the calls of the source. No stated cut-off is given here; in the data, active means growth inhibition above about 70%; inactive means the rest.

assay: NCI Yeast Anticancer Drug Screen. Data for the bub3 strain (AID 167); conditions: S. cerevisiae bub3 mutant strain, at 50.0 µM, active compounds read high
Outline: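 Growth of a checkpoint-deficient yeast mutant is measured after compound exposure. Values represent inhibition relative to vehicle.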

SMILES | growth inhibition
CC(=O)Oc1ccccc1C(=O)/C=C/c1ccccc1 | 61%
CN(C)C(=S)/N=c1\ssc(=S)n1-c1ccccc1 | -2.45%
CCOC(=O)C(NS(=O)(=O)c1ccccc1)(C(F)(F)F)P(=O)(OCC(C)C)OCC(C)C (configuration not stated) | 96.2% (active)
CC(C)Nc1nc(NC(C)C)c2cnn(-c3ccccc3)c2n1 | 81.7% (active)
CCCCCCCCC1(OCCCS(=O)(=O)O)COc2ccccc2OCCOCCOc2ccccc2OC1 | 96% (active)
Oc1ccc2c(c1)Cc1ccccc1-2 | 98.2% (active)
CCOC(=O)N1C2C=CC(=O)C(C=C2)N1C(=O)OCC (configuration not stated) | 86.7% (active)
CC(=O)OCc1ccc2c(c1)C(O)NC(=O)O2 (configuration not stated) | -23.1%
CC(C)=CCc1ccc(O)cc1 | 53.9%
CCCCCCCCC(=O)Cl | 69.3%
O=S1(=O)C(C(O)(c2ccccc2)c2ccccc2)CCCN1c1ccccc1 (configuration not stated) | 21.4%
CCCCCCCCCCCCNCC(=O)O | 92.2% (active)
CC(C)=CCc1c2c(c(O)c3c(=O)c(-c4ccc(O)cc4O)coc13)C=CC(C)(C)O2 | 81.2% (active)
O=C(CCC(O)(c1ccccc1)c1ccccc1)c1ccccc1 | 4.9%
CS(=O)(=O)OCCN(CCOS(C)(=O)=O)c1ccc(C=Nc2ccc(-c3csc(-c4ccc(Br)cc4)n3)cc2)cc1 | 74.8% (active)
O=P(O)(CN1CCN(CP(=O)(O)c2ccccc2)CCN(CP(=O)(O)c2ccccc2)CC1)c1ccccc1 | 88.3% (active)
CC(C)c1ccc2c(c1)CCC1C(C)(CN)CCCC21C (configuration not stated) | 99.3% (active)
